# Sampled rows, rich in hits. Any-hit rate of the full collection: about 11%.
# ALDH1A1 inh: ALDH1A1 (human) enzyme inhibition; P00352; Purified ALDH1A1, NADH fluorescence, propionaldehyde substrate; Potency, µM (highest dose often 75.3 µM), usual class: inhibitors; hit rate 7.3% among 220,000; AID 1030
# IMPase cell inh: IMPase inhibition in cells | P97697 | CHO-M1 cells, IP1 accumulation, HTRF TR-FRET ratio | inhibition (IP1 accumulation), % at 46.1 µM | 120,000 tested, under 10 active; active = well fitted curve in the direction sought with a large enough effect in the signal ratio, not every such curve was filed as active; inconclusive = small, poorly fitted or top-dose-only effect, or a change in a side signal; inactive = no such curve, though single readings can be large or run the other way; the % refers to the signal ratio;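 also: cells stimulated with carbachol in lithium chloride buffer; higher means more IMPase inhibition seen as more IP1 and lower FRET ratio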
#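 CHO-M1 cells (CHO stably expressing M1 receptor), compound up to 46 uM final, stimulated with carbachol (50 uM as added) in buffer with 50mM LiCl, pH 7.4, 30 min at 37C. Cytosolic IP1 read by TR-FRET; AC50 from Hill fits.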
# HPGD inh: blocks human HPGD enzyme activity; P15428; purified HPGD, NADH fluorescence kinetic, PGE2 substrate; Potency, µM, hits mostly inhibitors; hit rate 4.3% among 150,000; AID 894
# Target sequence (P15428 whole entry, looked up): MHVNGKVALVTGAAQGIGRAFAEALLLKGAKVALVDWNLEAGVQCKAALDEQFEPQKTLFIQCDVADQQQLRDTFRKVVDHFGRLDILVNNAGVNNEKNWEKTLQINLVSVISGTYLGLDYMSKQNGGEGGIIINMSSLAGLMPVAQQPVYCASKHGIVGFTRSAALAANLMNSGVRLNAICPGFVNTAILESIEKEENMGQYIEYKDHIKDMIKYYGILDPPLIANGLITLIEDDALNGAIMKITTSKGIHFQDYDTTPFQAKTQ
#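 NADH formation kinetics: reaction with 30 uM PGE2 and 1 mM NAD+ (final), 20 nM enzyme, Tris-HCl pH 8 with Tween 20, after 15 min compound preincubation at room temperature. Fluorescence change, last versus first of five reads.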
# NPSR antag: antagonists of human neuropeptide S receptor cAMP signaling; Q6W5P4; CHO-NPSR cells, cAMP TR-FRET, antagonist mode; Potency, µM (highest dose often 38.3 µM), usual class: inhibitors; hit rate 1% among 220,000; AID 1461; active = well fitted curve in the direction sought with a large enough effect; inconclusive = small, poorly fitted or top-dose-only effect, or another doubt; inactive = no such curve, though single readings can be large; an effect the other way counts as inactive or inconclusive; also: nearly all actives have a fitted effect of over 50% in size
# Target sequence (Q6W5P4 whole entry, looked up): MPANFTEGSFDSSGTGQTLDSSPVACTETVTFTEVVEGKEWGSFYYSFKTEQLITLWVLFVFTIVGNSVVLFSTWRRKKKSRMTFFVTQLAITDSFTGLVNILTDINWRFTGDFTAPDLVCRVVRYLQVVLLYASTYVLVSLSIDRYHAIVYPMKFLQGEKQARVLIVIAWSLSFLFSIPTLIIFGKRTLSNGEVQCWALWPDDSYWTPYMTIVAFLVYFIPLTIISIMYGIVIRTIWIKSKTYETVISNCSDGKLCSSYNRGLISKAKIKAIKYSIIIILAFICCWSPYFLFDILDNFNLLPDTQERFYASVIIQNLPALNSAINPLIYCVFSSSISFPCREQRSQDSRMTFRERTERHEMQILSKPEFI
# IMPase Li inh: cell-permeable IMPase inhibitors with lithium potentiation. CHO-M1 cells, IP1 TR-FRET (IP-One), carbachol + lithium. Potency, µM (highest dose often 59.4 µM), actives largely listed as inhibitors. hit rate 0.35% among 210,000. AID 1457; active = well fitted curve in the direction sought with a large enough effect; inconclusive = small, poorly fitted or top-dose-only effect, or another doubt; inactive = no such curve, though single readings can be large; an effect the other way counts as inactive or inconclusive;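 also: IP1 builds up when IMPase is blocked and the TR-FRET signal falls; nearly all actives have a fitted effect of over 50% in size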
#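 CHO cells stably expressing M1 receptor (2000/well) were cultured 16–30 h, then exposed to compounds with a small lithium addition for 30 min at 37C. IP1 was measured by TR-FRET competition; AC50 from Hill fits.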
# PNC assembly inh: blocks assembly of the perinucleolar compartment; PC3M PTB-GFP, PNC prevalence imaging, 16 h; hits give low values; activity change (PNC), negative = inhibition, % at 10 µM; hit rate 3.1% among 140,000; AID 2417;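 active = readout at or below -70, meaning at least 70% loss of cells showing the perinucleolar compartment, a nuclear body marking cancer cells; inconclusive = readout between -30 and a set limit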
#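 Compounds are pinned in duplicate onto adhered PC3M cells stably expressing GFP-tagged PTB and incubated 16 h at 37 C. Cells are then fixed, nuclei stained with Hoechst, and PNC-positive cells counted.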
# Numbers stand for hits; – = inactive; ? = inconclusive; · = no result shown; [ ] = dose if it differs, or a comment. Unless noted, calls follow the shape of the dose curve; as a rule, active = well fitted inhibition curve with a large enough effect (not every such curve was filed as active); inconclusive = small, poorly fitted or top-dose-only effect, or another doubt; inactive = no such curve, though single readings can be large or run the other way.
SMILES,ALDH1A1 inh,IMPase cell inh,HPGD inh,NPSR antag,IMPase Li inh,PNC assembly inh
O=C1CC(N2CCN(Cc3ccccc3)CC2)C(=O)N1c1ccc2c(c1)OCCO2 (centres undefined),7.1µM,–,–,–,–,?
CC(S)C(=O)NCC(=O)O (centres undefined),17.8µM,·,–,·,–,·
Cn1c(=O)[nH]c(=O)c2c1nc(N1CCC(Cc3ccccc3)CC1)n2Cc1ccccc1,10µM,–,–,?,–,–
COc1cccc(CN(C)C(=O)c2ccc3nccnc3c2)c1,–,–,28.2µM,–,–,–
O=C(c1ccc(F)cc1)N1CCN=C1c1ccccc1,–,·,–,–,–,-96
CC(=O)Nc1ccc(OCC(O)CN2CCN(Cc3ccccc3)CC2)cc1 (centres undefined),–,–,–,–,–,–
O=C(Nc1ccccc1Cl)C(Cl)C(=O)c1ccccc1 (centres undefined),1.8µM,·,·,–,–,·
Cc1cc(C)cc(NC2=NCC(=O)N2Cc2ccccc2)c1,–,–,–,–,–,–
CCS(=O)(=O)c1ccc(Sc2nncn2C)c([N+](=O)[O-])c1,22.4µM,·,·,–,–,·
COc1ccccc1OCCSc1nnnn1-c1ccc(C)cc1,–,–,–,–,–,?
COc1ccc(C2NC(=S)NC(O)(C(F)(F)F)C2C(=O)c2cccs2)cc1 (centres undefined),10µM,·,–,–,–,–
Cc1sc2nc(C3CC3)nc(N3CCN(S(=O)(=O)c4ccc(F)cc4)CC3)c2c1C,–,–,–,–,–,?
CCOC(=O)/C(=N\Nc1ccccc1)S(=O)(=O)c1ccccc1,15.8µM,–,14.1µM,–,–,?
CC1CCN(C2CC(=O)N(c3ccccc3)C2=O)CC1 (centres undefined),28µM,·,·,–,–,·
COc1ccc(C(=O)NC(=S)Nc2ccccc2[N+](=O)[O-])cc1OC,?,·,·,–,–,·
S=c1[nH]nc(Cc2ccc(Cl)cc2)o1,·,·,·,–,·,·
COc1ccc(-n2nnnc2-c2cccc(OC)c2)cc1,–,–,–,?,–,-83
CCn1c(-c2ccccc2Cl)nn(CC(=O)Nc2ccccc2OC)c1=S,–,–,–,–,–,–
O=C(CN1C(=O)C2C3C=CC(C3)C2C1=O)Nc1ccc(S(=O)(=O)Nc2nccs2)cc1 (centres undefined),·,·,·,–,·,·
O=C(CSCc1ccco1)c1cccs1,?,–,16µM,–,–,–
CCn1c2ccccc2c2cc(CN3CCN(Cc4cc(OC)ccc4O)CC3)ccc21,35µM,·,·,–,–,·
CC(C)C[C@H](NC(=O)c1[nH]cnc1C(=O)N[C@H](C)c1ccccc1)C(=O)OC(C)(C)C,–,·,·,?,–,·
Nn1c(SCc2cc([N+](=O)[O-])cc3c2OCOC3)nnc1-c1cccnc1,–,·,·,–,–,·
COC(=O)c1cn(NC(=O)c2cc(OC)cc(OC)c2)c(=O)c2ccccc12,–,–,–,–,–,–
C[C@H](NC(=O)c1nc[nH]c1C(=O)N[C@@H](C)c1ccccc1)C(=O)OC(C)(C)C,4.5µM,·,·,–,–,·
SMILES,ALDH1A1 inh,IMPase cell inh,HPGD inh,NPSR antag,IMPase Li inh,PNC assembly inh
Cc1ccc(NC(=S)N/N=C/c2ccc(Cl)c([N+](=O)[O-])c2)cc1,–,–,–,?,–,–
COc1cc(/C=C(\C#N)C(=O)NCC2CCCO2)ccc1OCC(N)=O (centres undefined),–,·,·,–,–,·
CC(C)=C1C(=O)NN(c2ccc(C)c(Cl)c2)C1=O,–,·,16µM,–,–,–
Cc1nc2c(C)cccc2cc1C(=O)N/N=C/c1ccc(O)cc1,?,·,–,–,–,–
Cc1ccc(C(=O)Nc2cccc(C(=O)NCc3ccccc3)c2)cc1,–,·,–,–,–,–
CCNC(=S)N(Cc1ccc2c(c1)OCO2)C1CC(=O)N(c2ccc(OC)cc2)C1=O (centres undefined),–,–,–,–,–,–
CCOc1ccc(NC(=O)CCN2CCN(S(=O)(=O)c3ccc(OC)cc3)CC2)cc1,–,–,–,–,–,–
O=C(CN1C(=O)c2cccc3cccc1c23)NCc1cccnc1,–,–,–,–,–,–
CCCCOP(=O)(OCCCC)C(O)c1ccc(N(C)C)cc1 (centres undefined),·,·,·,–,·,·
COc1ccc(S(=O)(=O)N2CCCC(C(=O)O)C2)cc1 (centres undefined),–,–,–,–,–,?
C/C(=N\Nc1ccc([N+](=O)[O-])cc1)c1ccc(-n2nncc2C)cc1,–,·,8.91µM,–,–,–
CCCCNc1nc2ccccc2n1CC(=O)N1CCc2ccccc2C1,–,–,–,–,–,–
CC(=O)C(Cc1ccccc1)NC(=O)CCl (centres undefined),22µM,·,·,–,–,·
CCOc1ccc(-n2c(SCc3cc(=O)oc4cc(C)ccc34)nnc2-c2cccnc2)cc1,–,–,–,–,–,–
O=c1c2ccccc2nc(-c2ccccc2)n1Cc1ccc(Cl)cc1,6.3µM,–,–,–,–,–
CCOC(=O)/C(C#N)=C/c1ccc(OCC(=O)Nc2ccc(C)c(C)c2)c(OC)c1,?,·,?,–,–,–
CC(C)Cn1c(O)c(N=NC(=O)c2cccc(S(=O)(=O)N3CCCCC3)c2)c2ccccc21,3.5µM,·,–,–,–,–
CC1CCN(c2cc(N(C)CCO)c([N+](=O)[O-])c3nonc23)CC1,?,·,·,–,–,·
O=C(NCC1COc2ccccc2O1)C1CCCN(S(=O)(=O)c2cnc[nH]2)C1 (centres undefined),–,–,–,–,–,-93
Fc1ccccc1-c1nnc2c3ccccc3nc(N3CCOCC3)n12,–,–,–,–,–,–
Cc1nc(C)c(C(=O)C2=C(O)C(=O)N(CCN3CCOCC3)C2c2cccnc2)s1 (centres undefined),–,–,–,–,–,?
CS(=O)(=O)c1ncc(Cl)c(C(=O)Nc2ccc(N3CCOCC3)cc2)n1,10µM,–,–,?,–,–
CCOC(=O)N1CCN(C(=O)CCl)CC1,0.562µM,·,·,–,–,·
O=c1/c(=C/c2ccccc2)sc2nnc(-c3cccs3)n12,·,·,·,–,·,·
COc1ccc(OCC(=O)NC(=S)Nc2ccc3c4c(cccc24)CC3)cc1,15.8µM,·,?,–,7.08µM,–
SMILES,ALDH1A1 inh,IMPase cell inh,HPGD inh,NPSR antag,IMPase Li inh,PNC assembly inh
COc1ccc(C(=O)NC(=S)Nc2ccccc2N2CCOCC2)cc1[N+](=O)[O-],7.1µM,·,–,–,–,–
N#C/C(=C\c1cc(Cl)ccc1O)C(=O)NC1CCCCC1,–,–,–,?,–,–
CN(C)c1nc2c(c(=O)[nH]c(=O)n2C)n1Cc1ccccc1Br,–,–,18µM,–,–,–
CC1=NOC(=O)/C1=C\c1ccc(-c2cccc(Cl)c2)o1,?,–,3.2µM,?,–,–
O/N=C/c1nc2cc(Cl)ccc2o1,–,·,·,–,–,·
CC(C)N(C(=O)COC(=O)c1ccccc1C(=O)c1ccc(Cl)c([N+](=O)[O-])c1)C(C)C,–,·,·,?,–,·
O=C(OCc1ccc(F)cc1Cl)c1ccccn1,?,–,–,?,–,–

# Source: PubChem BioAssay
